Screening results deposited in PubChem BioAssay by Bradner/Qi Labs at DFCI.
The sample as a whole holds a higher share of hits than the screen did.
CBX7 inh = inhibitors of human CBX7 binding to H3K27me3 peptide. AID 1224903. AlphaScreen His6-CBX7 / biotin-H3K27me3 peptide binding; hits give low values. normalised signal (fraction of DMSO) (test concentration not listed). 66,000 compounds, 1.1% hits. O95931; in the data active = normalised signal below about 0.5
Target sequence (O95931 whole entry, looked up): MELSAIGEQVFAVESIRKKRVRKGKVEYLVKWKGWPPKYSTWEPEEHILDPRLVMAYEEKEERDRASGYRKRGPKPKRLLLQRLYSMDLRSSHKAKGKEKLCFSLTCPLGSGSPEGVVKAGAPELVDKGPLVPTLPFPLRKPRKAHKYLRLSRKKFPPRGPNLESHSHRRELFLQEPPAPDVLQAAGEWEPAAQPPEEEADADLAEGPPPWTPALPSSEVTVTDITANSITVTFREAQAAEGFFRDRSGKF
Of the large screens only hits and unclear results are named; the others gave an inactive call; ! = a repeat was not active.

COc1ccc(C2=NOC(C(=O)N3CCCC3)C2)cc1 (stereo unspecified)	none
COc1ccc(NC(=O)c2cnn(-c3ccc(F)cc3)c2C2CCNCC2)cc1OC	none
Cc1ccc(NC(=O)C(Cc2ccccc2)N2C(=O)c3ccccc3C2=O)cc1 (stereo unspecified)	none
Cc1ccc2nc(-c3ccncc3)c(Nc3ccccc3C)n2c1	none
Cc1ccc(-c2nn(C)c(=O)c3ccccc23)cc1CNC(=O)c1ccccc1	none
CN(C)c1ccc(-c2nc3ncccn3c2Nc2ccc(Cl)cc2)cc1	none
C=CCNC(=O)C1CC(=O)N(c2ccc(OCC(=O)Nc3cccc(C(F)(F)F)c3)cc2)C1 (stereo unspecified)	none
COc1ccc(S(=O)(=O)NCCc2c(C)[nH]c3ccc(Br)cc23)cc1C	none
COc1ccc(-c2nnc(NC(=O)c3ccc(S(=O)(=O)N(C)C)cc3)o2)cc1	CBX7 inh 0.0365
COCCCNC(=O)c1cn(-c2ccc(C)c(C)c2)c(=O)c2ccccc12	none
CCOC(=O)c1cnc2ccc(Br)cc2c1Nc1ccc2c(c1)OCCO2	none
Cc1ccc(NC(=O)c2c(C)nc(Nc3nc4ccccc4o3)nc2C)cc1	none
Cc1ccc(Nc2c(-c3ccsc3)nc3cccc(C)n23)cc1	none
CCCc1nc2ccccc2n1CC(O)COc1ccccc1Cl (stereo unspecified)	none
CC1CCN(S(=O)(=O)c2ccc(NC(=O)c3ccc(C(C)(C)C)cc3)cc2)CC1	none
Cc1cccc(OCC(=O)Nc2ncc(Cc3cccc(Cl)c3)s2)c1	none
Cc1ccccc1OCc1nc(C#N)c(N2CCC(Cc3ccccc3)CC2)o1	none
COc1ccc(CCNc2nc(-c3sc(N)nc3C)cs2)cc1OC	CBX7 inh 0.35
COc1ccc(NC(=O)CSc2nnc(Cc3cc(=O)[nH]c(=O)[nH]3)n2-c2cccc(C)c2)cc1	none
Cc1cc(C)cc(-n2ccnc2SCC(=O)Nc2ccc(C)cc2C)c1	none
CCOc1ccc(Nc2nc(-c3ccccn3)cs2)cc1	CBX7 inh 0.018
O=C(Cn1cc(S(=O)(=O)c2ccccc2)c(=O)c2cc(Cl)ccc21)Nc1ccc(F)cc1	none
COc1ccc(NC(=O)CCN2CCN(C/C=C/c3ccccc3)CC2)cc1	none
COc1ccccc1Nc1cc(C(=O)NCC(OC)OC)c2ccccc2n1	none
O=C(Nc1cccc(C(F)(F)F)c1)c1cc(-c2cccs2)on1	none
O=C1CC(c2ccccc2)C(C(=O)Nc2cccc(Cl)c2)N1 (stereo unspecified)	none
CCc1ccc(CNc2ccc3c(c2)ncn3C)cc1	none
Clc1ccc2nc(-c3ccccc3)c(Nc3ccc4c(c3)OCCO4)n2c1	none
Fc1ccc(Nc2nc(-c3ccc(Cl)cc3)cs2)cc1	none
COc1ccc(C(=O)c2oc3ccccc3c2NC(=O)c2ccc(C)cc2)cc1	none
CC1CCN(Cc2cc(Cn3ccnc3)c3cccnc3c2O)CC1	CBX7 inh 0.0061
COCCn1c(SCC(=O)Nc2ccc(C)cc2C)nnc1-c1c[nH]c2ccccc12	none
COc1ccccc1Nc1nc(C)nc2sc(C)c(C)c12	none
CCC(=O)Nc1cccc(-c2nc3ncccc3o2)c1C	none
O=c1[nH]c2ccc(S(=O)(=O)Nc3ccc4c(c3)OCCO4)cc2[nH]c1=O	none
Cc1ccc(Cn2cc(CCC(=O)NCc3cccnc3)c3ccccc32)cc1	CBX7 inh 0.26
CCOC(=O)c1cnc2c(C)cccc2c1Nc1ccc(N(C)C)cc1	CBX7 inh 0.25
Cc1onc(-c2c(F)cccc2Cl)c1C(=O)NCC1COc2ccccc2O1 (stereo unspecified)	CBX7 inh 0.47
COc1ccccc1C(NC(=O)C(C)C)c1cc(Cl)c2cccnc2c1O (stereo unspecified)	none
CCN(Cc1ccccc1)S(=O)(=O)c1ccc(C(=O)Nc2nnc(-c3cccc(OC)c3)o2)cc1	none
COc1ccc(N2C(=O)CC(N(CCc3ccc(OC)c(OC)c3)C(=O)c3ccccc3)C2=O)cc1 (stereo unspecified)	none
Cc1ccccc1OCc1nn2c(-c3ccccc3Cl)nnc2s1	none
Cc1ncc2c(c1OC(=O)c1ccccc1)COC(C)(C)OC2	none
c1ccc(C(Cc2nc(-c3cccnc3)no2)c2ccccc2)cc1	none
COc1cc(Nc2nc(-c3ccc(-c4ccccc4)cc3)cs2)c(OC)cc1Cl	none
CN(Cc1ccccc1)c1oc(COc2ccccc2F)nc1C#N	CBX7 inh 0.42
Cc1ccc(C(=O)Nc2ccccc2)cc1S(=O)(=O)N1CCOCC1	none
Cc1ccc(-c2nc3ccccn3c2Nc2ccc(F)cc2)cc1	none
CCCCCn1c(C(C)NC(=O)c2cccc(C)c2)nc2ccccc21 (stereo unspecified)	none
O=S(=O)(c1ccc(F)cc1)N(CCCN1CCOCC1)Cc1cccs1	none
Oc1c(Br)cc(CN2CCCCC2)c2cccnc12	CBX7 inh 0.0057
CCC(C)NC(=O)C1c2ccccc2C(=O)N1Cc1ccc(OC)cc1 (stereo unspecified)	none
Cc1ccc(C)c(N2CCN(CCCNC(=O)c3ccc4nc(N5CCOCC5)sc4c3)CC2)c1	none
CCN(c1cccc(C)c1)c1ncnc2c1cnn2-c1ccc(OC)cc1	none
CCCCN(C)S(=O)(=O)c1ccc(C(=O)Nc2nnc(CC)o2)cc1	CBX7 inh 0.39
Cc1cccc(C)c1NC(=O)C(c1ccccc1)N1CCc2ccccc21 (stereo unspecified)	none
COc1ccc(-n2cnc3sc(C)c(C)c3c2=O)cc1	none
N#Cc1nc(COc2ccc(F)cc2)oc1NCCc1ccccc1	none
CCOc1ccc(NCc2nc3ccccc3n2CCOc2ccccc2)cc1	CBX7 inh 0.18
CCc1ccc(NC2c3ccccc3C(=O)N2c2ccc(Cl)cc2)cc1 (stereo unspecified)	none
Cc1nc2ccc(C(=O)NC(C)CCc3ccccc3)cc2nc1C (stereo unspecified)	none
COCCCNC(=O)c1ccc(Cl)c(NC2=NC3CS(=O)(=O)CC3S2)c1 (stereo unspecified)	none
Cc1ccccc1C(=O)Nc1ccc2oc(-c3ccc(F)cc3F)nc2c1	none
COC(=O)c1c[nH]n2c(NCCc3ccccc3)c(-c3cccc(OC)c3)nc12	none
Cc1ccc(Nc2c(-c3ccc(N4CCOCC4)cc3)nc3sccn23)cc1C	CBX7 inh 0.49
O=C1c2ccccc2C(Nc2ccc(F)cc2F)N1c1cccnc1 (stereo unspecified)	none
Cc1c2c(nc3c(C(=O)NCCC(C)C)cnn13)CCCC2	none
Cc1nc2cc(-c3cccc(F)c3)nn2c(C)c1CCC(=O)NCCc1ccccc1	none
COc1cc(Nc2nc(-c3ccccc3)cs2)c(OC)cc1Cl	none
Clc1ccccc1-c1nc(NCc2ccccc2)nc2ccc(Br)cc12	none
COc1cccc(OCC(O)CN2CCOCC2)c1 (stereo unspecified)	none
COc1ccc(CN2C(=O)c3cccnc3C2Nc2cc(Cl)ccc2C)cc1 (stereo unspecified)	none
CCn1c2c(c3cc(C4CCCCC4)ccc31)CCCC2O (stereo unspecified)	CBX7 inh 0.47
O=C(Nc1nc2c(Cl)cccc2s1)c1ccc(S(=O)(=O)N2CCCC2)cc1	none
COc1ccc(C)cc1S(=O)(=O)NCCc1c(C)[nH]c2ccc(Br)cc12	none
Cc1ccc(OCC(O)Cn2cnc3cc(C)c(C)cc32)cc1 (stereo unspecified)	CBX7 inh 0.0722
Cc1ccc2c(c1)C(c1ccc(Br)cc1)=NNC(c1ccccc1)=N2	none
COc1cc(Nc2nc(-c3ccc(C)cc3)cs2)c(OC)cc1Cl	CBX7 inh 0.46!
c1ccc(-c2nnc(Nc3ccccn3)c3ccccc23)cc1	none
